Test results taken from PubChem BioAssay (NCI).
Compounds without any hit were thinned out: in the full panel of roughly 79,000, 15% have a hit. Rule as the data show it: active = growth inhibition above about 70%; inactive = the rest.

Tests used:
[1] = NCI Yeast Anticancer Drug Screen. Data for the rad50 strain (AID 155);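 also: 0% = growth of vehicle-only cultures of the same strain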; conditions: S. cerevisiae rad50 strain growth inhibition; at 50.0 µM; stronger effect = higher value
Method in brief: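 DNA repair mutant yeast, compound exposure, growth read-out; inhibition is taken relative to vehicle.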

[2] = NCI Yeast Anticancer Drug Screen. Data for the mec2-1 strain (AID 157); conditions: S. cerevisiae mec2-1 strain, at 50.0 µM, stronger effect = higher value
Method in brief: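 Vehicle-treated cultures served as reference for growth inhibition of compound-exposed mec2-1 yeast.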

[3] = NCI Yeast Anticancer Drug Screen. Data for the sgs1 mgt1 strain (AID 161);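 also: 0% = growth of cultures given vehicle only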; conditions: S. cerevisiae sgs1 mgt1 strain, at 50.0 µM, stronger effect = higher value
Method in brief: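 Inhibition of yeast growth, normalised to vehicle-treated controls, is reported for a strain bearing genetic alterations in DNA damage repair.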

[4] = NCI Yeast Anticancer Drug Screen. Data for the cln2 rad14 strain (AID 165);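 also: 0% = growth equal to vehicle treated cultures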; conditions: S. cerevisiae cln2 rad14 strain, at 50.0 µM, stronger effect = higher value
Method in brief: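 Each compound was tested on cln2 rad14 yeast. Inhibition of growth was calculated against vehicle-exposed controls.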

[5] = NCI Yeast Anticancer Drug Screen. Data for the bub3 strain (AID 167); conditions: S. cerevisiae bub3 mutant strain, at 50.0 µM, stronger effect = higher value
Method in brief: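 In this screen, a yeast mutant lacking normal mitotic checkpoint function is challenged with compound. Relative growth versus vehicle gives the inhibition value.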

[6] = NCI Yeast Anticancer Drug Screen. Data for the mlh1 rad18 strain (AID 175); conditions: S. cerevisiae mlh1 rad18 strain growth inhibition; at 50.0 µM; stronger effect = higher value
Method in brief: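 Vehicle-treated cultures served as the reference for growth inhibition in a yeast strain carrying DNA damage repair alterations exposed to each compound.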

Measured: growth inhibition

O=C(O)c1ccccc1C(=O)OCC1CCCc2ccccc21 (stereo not given)
inactive: [1] 11.7% | [2] 45.7% | [3] 41.5% | [4] -100% | [5] 43.5% | [6] 46%

C#CCOc1ccc(O)c(C(=O)OCCCOC(=O)c2cc(OCC#C)ccc2O)c1
inactive: [1] 16.1% | [2] 6.95% | [3] -3.9% | [4] 16.9% | [5] -2.1% | [6] 15.1%

COc1ccc(CN2C(=S)SC(c3ccc(Cl)cc3)N2c2ccc(OC)cc2)cc1 (stereo not given)
inactive: [1] -25.1% | [2] -19.6% | [3] -9.2% | [4] -37% | [5] -1.35% | [6] -19.8%

O=C(Nc1cc(C(F)(F)F)ccc1Cl)C(=O)C(C(=O)c1ccc2ccccc2c1)C1OC(=O)c2ccccc21 (stereo not given)
inactive: [1] 35% | [2] 24.4% | [3] 19.6% | [4] 20.3% | [5] 30.9% | [6] 55.5%

Cc1ccc2nc(Nc3nc(C)cc(C)n3)[nH]c2c1
inactive: [1] -36.9% | [2] -31.6% | [3] -21.9% | [4] -0.3% | [5] -17.8% | [6] -11.9%

CC(C)(C)[Si](C)(C)OCCC1CC2(S(=O)(=O)C3=CC=C=C=C3)ON1CC2S(=O)(=O)c1ccccc1 (stereo not given)
inactive: [1] 6.8% | [2] -6.2% | [3] -1.45% | [4] -23.9% | [5] -20.4% | [6] 17.1%

Cc1cc2c(=O)n(-c3ccc(F)cc3)c(C)nc2c(C(=O)O)c1C
inactive: [1] -11.3% | [2] -8.75% | [3] -0.6% | [4] 10% | [5] -14.6% | [6] 9.55%

NC(=O)CN(CC(N)=O)CC(N)=O
inactive: [1] -0.7% | [2] -11.7% | [3] 1.75% | [4] -2.85% | [5] -3.65% | [6] -7.9%

CC(=O)N1CCC(=O)c2ccccc21
inactive: [1] 11.3% | [2] 14.3% | [3] -1.8% | [4] 6.1% | [5] -24.3% | [6] -5.35%

CCOC(=O)c1c[nH]c2c(Cl)c(C)ccc2c1=O
inactive: [1] -40.1% | [2] -48.1% | [3] -17.6% | [4] -110% | [5] -30.1% | [6] -4.75%

COc1ccc(-c2cc(=O)c3c(O)cc(O)c(-c4cc(-c5cc(=O)c6c(O)cc(OC)cc6o5)ccc4OC)c3o2)cc1
inactive: [1] 39.1% | [2] 17.1% | [3] 5.55% | [4] 24.6% | [5] 27.3% | [6] 20%

O=[N+]([O-])c1ccc(C2SCc3nc4ccccc4n32)cc1 (stereo not given)
inactive: [1] 3.4% | [2] -14.2% | [3] 49.1% | [4] 15.2% | [5] 23.1% | [6] -2.65%

O=C(CN(C(=O)OC12CC3CC(CC(C3)C1)C2)C(=O)OC12CC3CC(CC(C3)C1)C2)Oc1ccc([N+](=O)[O-])cc1
inactive: [1] 7.75% | [2] 7.15% | [3] 7.35% | [4] 31.8% | [5] 13.6% | [6] -0.85%

O=C(O)C(=O)O.[Co+3].[NH-]C(Cc1ccccc1)C(=O)[O-].[NH-]CCN(CC[NH-])CC[NH-] (stereo not given)
inactive: [1] 28.2% | [2] 15.8% | [3] 8.8% | [4] 22.6% | [5] 2.7% | [6] 25.6%

COCCN1CC(=O)N2Cc3ccccc3CN2C(=O)C1
inactive: [1] -4.6% | [2] -13.8% | [3] -6.15% | [4] -9.5% | [5] -3% | [6] -6.65%

Cc1ccc(O)c(C)n1
inactive: [1] 4.2% | [2] 14% | [3] 0.15% | [4] 7% | [5] -0.2% | [6] -2.9%

NCCCCCCNCc1cccc2ccccc12
inactive: [1] -9.85% | [2] -13.1% | [3] -9.7% | [4] 6.05% | [5] -10.3% | [6] -31.4%

CCCCC(C(=O)O)C1CCCCC1 (stereo not given)
inactive: [1] -12.3% | [2] 17.4% | [3] 23.4% | [4] -11.9% | [5] -12.2% | [6] -1%

c1ccc(Cc2cc(-c3cc(Cc4ccccc4)[nH]n3)n[nH]2)cc1
inactive: [1] 22.2% | [2] 11.2% | [3] 19.4% | [4] 19.2% | [5] 5.4% | [6] 20.9%

COc1ccccc1Nc1nc2c([nH]1)c(=O)n(C)c(=O)n2C
inactive: [1] -33.9% | [2] -15.2% | [3] -41.9% | [4] -32.8% | [5] -4% | [6] -5.85%

N#CCCOC(=O)Nc1cccc(Cl)c1
inactive: [1] 41.7% | [2] 15.4% | [3] 27.3% | [4] 7.3% | [5] -7.2% | [6] 33.6%

CCN(CC)Cc1cc(-n2cnc3c(=S)nc[nH]c32)ccc1O
inactive: [1] -3.15% | [2] -12.4% | [3] -8.8% | [4] 3.45% | [5] -5.65% | [6] -3.2%

C1CSC[C@H]2COC[C@@H](CSCCS1)S2
inactive: [1] -0.5% | [2] 4.25% | [3] -2.55% | [4] 18.9% | [5] 9.05% | [6] -7.9%

Nc1ccc(Cl)cc1N=Cc1ccccc1[N+](=O)[O-]
inactive: [1] 35.5% | [2] 13.8% | [3] 49.5% | [4] -47.5% | [5] 17.6% | [6] 12.9%

CN(C)N=Nc1ccc(C(=O)N/N=C/c2ccccc2[N+](=O)[O-])cc1
inactive: [1] -13.8% | [2] 1.2% | [3] -16.6% | [4] -18.2% | [5] -14.7% | [6] -40.8%

CC(=O)N(CCC(C)C)c1ccccc1
inactive: [1] 10.6% | [2] 11.6% | [3] -0.75% | [4] -43.9% | [5] -6.45% | [6] -6.85%

COC(=O)c1nnn(-c2c(C)cccc2C(C)C)c1C(=O)c1ccccc1
inactive: [1] 6% | [2] -2.45% | [3] -2.15% | [4] -7.6% | [5] -23.8% | [6] 24.1%

CCCC1(C)COC(=O)OC1
inactive: [1] 6% | [2] 6.5% | [3] 17.5% | [4] 13.9% | [5] 7.1% | [6] 19.9%

OCCOc1ccc(Cl)cc1Cl
inactive: [1] -6% | [2] -32% | [3] -18.2% | [4] -2.85% | [5] -0.8% | [6] 9.05%

c1ccc(C(Sc2c[nH]c3ccccc23)(c2ccccc2)c2ccccc2)cc1 (tested in a mixture with another compound)
inactive: [1] -20.4% | [2] -11.7% | [3] 9.8% | [4] 1.9% | [5] -38.5% | [6] -25.1%

CC(=O)NC1=CC(=O)c2cc(C)cc(O)c2C1=O
inactive: [1] 23.3% | [2] 21.9% | [3] 20.1% | [4] 16.2% | [5] 28.1% | [6] -14.6%

C=C1C(=O)O[C@@H]2[C@H]3O[C@]3(C)CCC=C(C)CC[C@@H]12
inactive: [1] -2.7% | [2] -7.05% | [3] 2.15% | [4] 9.05% | [5] -11.8% | [6] -6.75%

COc1ccc(OC)c(NCc2ccccc2)c1
inactive: [1] -8.6% | [2] -2.5% | [3] -13.9% | [4] -88.5% | [5] -0.4% | [6] 3.65%

CC1CC=C2CCCCC2(C)C1C (stereo not given)
inactive: [1] 8.7% | [2] 13.7% | [3] 16.2% | [4] -30.9% | [5] -40.6% | [6] 3.7%

CC(C)NC(=O)OCCN=C1c2ccccc2C(Br)C(Br)c2ccccc21 (stereo not given)
inactive: [1] 3.25% | [2] -5.1% | [3] 2.05% | [4] 1.1% | [5] 4.9% | [6] 8.6%

CCOC(=O)/C(=C\c1ccccc1)C(=O)O
inactive: [1] -6.75% | [2] -29.9% | [3] -6.25% | [4] 26% | [5] -21.9% | [6] -1.8%

Cc1[nH]n(C2=NCCN2)c(=O)c1Cc1ccccc1
inactive: [1] 4.6% | [2] -6.95% | [3] -24.2% | [4] -26.3% | [5] -10.6% | [6] -61.6%

C[N+]1=C(/C=C/c2ccnc3c(O)cccc23)C(C)(C)c2ccccc21
inactive: [1] 10% | [2] 11.2% | [3] 2.45% | [4] -60.4% | [5] -6.4% | [6] 8.65%

CC(=O)OC1=C(C)C2=C3OC(=O)C(C)=C3CC[C@@]2(C)[C@@H](Cl)[C@@H]1Cl
inactive: [1] 40.9% | [2] -45.9% | [3] -2.6% | [4] -5.85% | [5] -15.2% | [6] -57.9%

O=C(O)Cc1ccc(Oc2ccc(CC(=O)O)cc2)cc1
inactive: [1] -4.15% | [2] -9.5% | [3] 1.85% | [4] -48.8% | [5] -8.75% | [6] 0.55%
